PubChem BioAssay AID1159580 (chemical genetic matrix, 2015)
Among all 5,500 compounds or so, about 2,000 (36%) were called active. Another 18% or so got no clear call; they are omitted. This is one part of the list. Values without a mark were called inactive. Rule as the data show it: active = normalized growth mostly below about 0.91 (no sharp cut-off); inconclusive = no clear call, values can overlap the other calls; inactive = mostly above about 0.92.

Assay: chemical genetic growth profiling, strain panel (AID 1159580);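 also: tested at 20 µM; growth read once vehicle control cultures reached saturation at 30 °C; 1 = growth at the plate median or of vehicle wells; lower values mean less growth of the strain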
Details: growth OD

## COc1cc2c(cc1OC)CC(=O)OC2
S. cerevisiae deletion strains, locus YAL013W, strain DEP1, hits give low values
  normalized growth: 0.985
S. cerevisiae deletion strains, locus YBR229C, strain ROT2, hits give low values
  normalized growth: 0.984
S. cerevisiae deletion strains, locus YCL061C, strain MRC1, hits give low values
  normalized growth: 1
S. cerevisiae deletion strains, locus YDL101C, strain DUN1, hits give low values
  normalized growth: 0.984
S. cerevisiae deletion strains, locus YDR150W, strain NUM1, hits give low values
  normalized growth: 0.966
S. cerevisiae deletion strains, locus YEL061C, strain CIN8, hits give low values
  normalized growth: 1
S. cerevisiae deletion strains, locus YGR078C, strain PAC10, hits give low values
  normalized growth: 1.01
S. cerevisiae deletion strains, locus YHR030C, strain SLT2, hits give low values
  normalized growth: 1.06
S. cerevisiae deletion strains, locus YHR087W, strain rtc3, hits give low values
  normalized growth: 0.997
S. cerevisiae deletion strains, locus YJR043C, strain POL32, hits give low values
  normalized growth: 0.993
S. cerevisiae deletion strains, locus YJR075W, strain HOC1, hits give low values
  normalized growth: 0.995
S. cerevisiae deletion strains, locus YKL190W, strain CNB1, hits give low values
  normalized growth: 1
S. cerevisiae deletion strains, locus YLR039C, strain RIC1, hits give low values
  normalized growth: 1.23 [resistant] (active)
S. cerevisiae deletion strains, locus YLR058C, strain SHM2 (second series), hits give low values
  normalized growth: 0.994
S. cerevisiae deletion strains, locus YLR085C, strain ARP6, hits give low values
  normalized growth: 1.03
S. cerevisiae deletion strains, locus YLR262C, strain YPT6, hits give low values
  normalized growth: 1.16
S. cerevisiae deletion strains, locus YML094W, strain GIM5, hits give low values
  normalized growth: 0.999
S. cerevisiae deletion strains, locus YMR219W, strain ESC1, hits give low values
  normalized growth: 0.971
S. cerevisiae deletion strains, locus YMR263W, strain SAP30, hits give low values
  normalized growth: 0.994
S. cerevisiae deletion strains, locus YNL128W, strain TEP1, hits give low values
  normalized growth: 1
S. cerevisiae deletion strains, locus YNL153C, strain GIM3, hits give low values
  normalized growth: 1.03
S. cerevisiae deletion strains, locus YNL298W, strain CLA4 (second series), hits give low values
  normalized growth: 1.04
S. cerevisiae deletion strains, locus YNL322C, strain KRE1, hits give low values
  normalized growth: 0.979
S. cerevisiae deletion strains, locus YNR030W, strain Alg12, hits give low values
  normalized growth: 1.02
S. cerevisiae deletion strains, locus YPL055C, strain LGE1, hits give low values
  normalized growth: 0.935
S. cerevisiae deletion strains, locus YPL241C, strain CIN2, hits give low values
  normalized growth: 1
S. cerevisiae deletion strains, locus YPR135W, strain CTF4, hits give low values
  normalized growth: 1.04
S. cerevisiae strains, strain wild type, hits give low values
  normalized growth: 1.01
